# Mdm2-MdmX inh = inhibitors of human Mdm2-MdmX association, primary screen, cell-based, luminescence, split luciferase, SaOS-2, uHTS | SaOS-2 split-luciferase Mdm2/MdmX complementation | inhibition, % at 8 µM | hit rate 3% among 330,000;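 active means inhibition of at least 50% at 8 µM in the primary screen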
# Target sequence (O15151 whole entry, looked up): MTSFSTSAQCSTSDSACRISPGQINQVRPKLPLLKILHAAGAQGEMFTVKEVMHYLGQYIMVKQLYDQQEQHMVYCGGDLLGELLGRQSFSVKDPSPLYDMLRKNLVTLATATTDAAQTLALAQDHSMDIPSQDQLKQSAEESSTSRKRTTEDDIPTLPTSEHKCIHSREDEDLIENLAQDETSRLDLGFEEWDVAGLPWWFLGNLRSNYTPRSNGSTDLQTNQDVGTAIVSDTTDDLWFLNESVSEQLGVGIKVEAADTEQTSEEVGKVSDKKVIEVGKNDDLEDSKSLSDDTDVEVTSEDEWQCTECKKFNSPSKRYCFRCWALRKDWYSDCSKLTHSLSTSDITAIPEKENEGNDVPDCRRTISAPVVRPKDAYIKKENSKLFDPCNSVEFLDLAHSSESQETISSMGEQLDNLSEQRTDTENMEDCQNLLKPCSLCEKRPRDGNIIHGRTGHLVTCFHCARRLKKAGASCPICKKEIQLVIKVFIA
# Target sequence (Q00987 whole entry, looked up): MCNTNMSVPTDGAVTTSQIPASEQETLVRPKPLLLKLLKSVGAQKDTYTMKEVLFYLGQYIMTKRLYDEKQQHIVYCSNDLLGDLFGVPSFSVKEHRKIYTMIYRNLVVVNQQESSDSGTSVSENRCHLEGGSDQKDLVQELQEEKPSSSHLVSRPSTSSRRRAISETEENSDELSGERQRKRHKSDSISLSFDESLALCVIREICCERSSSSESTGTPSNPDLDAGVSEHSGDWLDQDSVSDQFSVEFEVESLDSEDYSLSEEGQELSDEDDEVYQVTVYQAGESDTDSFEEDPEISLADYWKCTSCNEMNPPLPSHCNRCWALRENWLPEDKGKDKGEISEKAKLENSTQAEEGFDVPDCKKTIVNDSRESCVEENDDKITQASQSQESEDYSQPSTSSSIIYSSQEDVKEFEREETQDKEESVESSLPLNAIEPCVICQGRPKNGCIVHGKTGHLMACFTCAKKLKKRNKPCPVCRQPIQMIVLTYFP
# CSC inhib = cancer stem cell viability inhibitors, primary screen, luminescence | cancer stem cell-like cells viability | inhibition, % at 7.5 µM | hit rate 1.1% among 300,000; in the data active means inhibition above about 75%; tested in HMLE shEcad cells
# PAX8 reporter = inhibitors of PAX8-driven TPO luciferase reporter, primary screen, RMG-I cells, single concentration | AID 652154, 2013 | hit rate 1.2% among 360,000 | SteadyGlo, 24 h | inhibition, % at 12.6 µM;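 active means mean replicate inhibition at least 60% with every replicate also reaching 60%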;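 further: luciferase light reporting Pax8 driven TPO promoter activity; plate controls were median of neutral control wells for no effect and mitoxantrone controls for full effect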
# Shn3 inh set2 = reduction of Shn3 3'UTR firefly luciferase signal, primary screen, Schnurri-3 inhibitor project, cell-based, Clone20 osteoblasts, set 2. AID 588674, 2011. Clone20 osteoblast Shn3 3'UTR firefly luciferase, 24 h. hit rate 0.52% among 360,000. inhibition, % at 12.5 µM;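 active means mean inhibition of at least 75% with every replicate also reaching 75%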;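 further: 0% = median of neutral control wells and 100% = pilot-screen positive control compound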
# Beta apoptosis = inhibitors of cytokine-induced beta cell apoptosis, primary screen, luminescence. INS-1E cytokine-induced death, ATP luminescence, 48 h; percent of positive-control rescue, neutral wells zero. protection from apoptosis, % (concentration not given with the values). hit rate 0.8% among 300,000. AID 435005, 2010;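 active means Every replicate reaches about 75%, or at least half do and their mean reaches it too, limit read from the data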;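 further: 0% = cytokine-treated negative control wells and 100% = positive control rescue; higher means more ATP so stronger rescue from cytokine killing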
# Gli-Sufu block = Gli-Sufu pathway antagonists, primary screen, luciferase luminescence, Sufu-KO-LIGHT cells, uHTS; Sufu-KO-LIGHT fibroblasts, Gli luciferase reporter luminescence; inhibition, % at 5 µM; hit rate 0.74% among 340,000; AID 588413, 2011;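 active means inhibition above about 55%, limit read from the data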;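 further: 0% = DMSO-treated cells and 100% = wells with medium but no cells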
# * marks the source's active call; other numbers are inactive results; . = no result shown; ! = not confirmed by another sample. An excerpt weighted towards active compounds, which were near 4% of everything screened.
SMILES,Mdm2-MdmX inh,CSC inhib,PAX8 reporter,Shn3 inh set2,Beta apoptosis,Gli-Sufu block
Cc1nn(-c2ccccn2)c2nc(-c3cccs3)cc(C(=O)NCc3ccco3)c12,20,11,.,-14,4,1
Cn1nc(C(=O)Nc2ccc(S(=O)(=O)N3CCCCC3)cc2)c2ccccc2c1=O,35,9,-7,10,5,8
COc1ccc(-c2sc3ccccc3c2C#CCCO)cc1,17,92*,11,-44,0,-2
CN(CC(=O)Nc1ccccc1Cl)C(=O)c1cccc(S(=O)(=O)N2CCN(c3ccccc3)CC2)c1,.,.,18,87*,.,46
CO[C@@H]1CN(C)C(=O)c2cc(NC(=O)C3CCC3)ccc2OC[C@@H](C)N(C(=O)CN(C)C)C[C@@H]1C,.,.,0,.,.,.
CCCS(=O)(=O)c1nnnn1-c1cccc(OC)c1,.,.,.,99*,-48,1
Cc1ccc(/C=N/NC(=O)c2ccc3c(c2)OCCO3)s1,16,92*,-86,-26,8,-19
Cc1ccc(S(=O)(=O)Nc2ccc3c(c2)C(=O)N([C@@H](C)CO)C[C@H](C)[C@@H](CN(C)C(=O)Nc2cccc4ccccc24)OCCCC[C@@H](C)O3)cc1,.,.,81*,.,.,.
OC(COc1cccc2ccccc12)CN1CCN(c2ccccc2Cl)CC1 (stereo not drawn),.,114*,0,-2,-11,6
COc1ccc(S(=O)(=O)N[C@@H]2CC[C@@H](CCn3cc(C(C)C)nn3)O[C@@H]2CO)cc1,.,.,-7,.,.,.
O=C(O)CN1C(=O)/C(=C\c2cc(Br)ccc2OCc2ccccc2Cl)SC1=S,-13,97*,19,-6,0,11
Cc1ccc(-c2nnc(NC(=O)Cc3ccc(F)cc3)o2)c(C)c1,34,39,.,9,-3,0
CCN(CC)S(=O)(=O)c1ccc(Cl)c(C(=O)Nc2ccc(Cl)cc2[N+](=O)[O-])c1,44,7,30,61,100*,27
O=C(NCC[C@H]1CC[C@H](NS(=O)(=O)c2ccc(F)cc2)[C@@H](CO)O1)Nc1ccc(F)cc1,.,.,9,.,.,.
C[C@@H]1CN([C@H](C)CO)C(=O)CCCn2nncc2CO[C@H]1CN(C)Cc1ccc(Oc2ccccc2)cc1,.,.,116*!,7,.,.
CC(C)CC#Cc1ccc2c(c1)O[C@@H](CN(C)Cc1ccccn1)[C@H](C)CN([C@H](C)CO)S2(=O)=O,.,.,72*,.,.,.
Cc1cc(C)cc(NS(=O)(=O)c2ccc3[nH]cc(C(=O)NCc4ccco4)c(=O)c3c2)c1,33,99*,.,43,25,14
CCCCNc1nc(NCc2ccccc2)nc2ccccc12,.,.,30,.,.,.
N#C/C(=C\c1ccc(N2CCOCC2)o1)c1ccccc1,-276,14,.,92*,8,-58
O=[N+]([O-])c1ccc(Sc2ccncn2)c([N+](=O)[O-])c1,.,.,105*,58,.,.
CCCC1(c2ccccc2)NC(=O)N(CC(=O)NCc2ccc(C)cc2)C1=O (stereo not drawn),-8,2,-8,16,0,6
C[C@@H]1CN([C@@H](C)CO)C(=O)c2cc(NS(=O)(=O)c3ccc(Cl)cc3)ccc2O[C@@H](C)CCCCO[C@@H]1CN(C)C(=O)Nc1ccc(C(F)(F)F)cc1,.,.,22,.,.,.
COc1ccccc1NS(=O)(=O)c1ccc(N/N=C(\C)C(C)C)c([N+](=O)[O-])c1,-24,18,26,69,78*,42

# Screens deposited in PubChem by several laboratories.
